# Assay results from publication PMC7862700, “An all-to-all approach to the identification of sequence-specific readers for epigenetic DNA modifications on cytosine”.
# Experiments:
# Assay in all cases: DAPPL (digital affinity profiling via proximity ligation, sequencing); 10 mM Tris-HCl pH 7.5, 50 mM NaCl, 1 mM DTT, 4% glycerol, room temperature, 30 min; GST-TFs on glutathione beads, 16-mer random dsDNA library, 0.1% formaldehyde crosslink after washing; high values mean tight binding
# FEV = molecular target: T1, FEV (Homo sapiens, UniProt Q99581 1-238); conditions: protein: recombinant; tags: N-terminal GST; dsDNA, one strand shown
# T1 sequence: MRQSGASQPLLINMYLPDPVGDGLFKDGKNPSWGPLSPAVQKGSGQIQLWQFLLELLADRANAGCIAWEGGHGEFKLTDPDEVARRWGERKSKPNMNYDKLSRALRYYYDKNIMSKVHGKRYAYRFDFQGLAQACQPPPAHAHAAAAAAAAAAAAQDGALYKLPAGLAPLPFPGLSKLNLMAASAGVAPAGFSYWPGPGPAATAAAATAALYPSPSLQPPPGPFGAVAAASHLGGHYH
# In short: (§1)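 Yeast served to express human transcription factors as GST fusions, which were then captured on glutathione beads and labelled with DNA barcodes. Pooled with a tag-only sample, they were incubated with 200 nmole of a 16-mer random double-stranded DNA library for 30 min at room temperature in Tris/NaCl/DTT/glycerol buffer, washed, crosslinked with 0.1% formaldehyde, ligated by proximity, amplified by PCR and sequenced. Dividing each hexamer's read frequency for a factor by its frequency for the tag-only sample gives the binding signal.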
# ETV5 = ETV5 (Homo sapiens, UniProt P41161 1-510); conditions: protein: recombinant; tags: N-terminal GST; dsDNA, one strand shown
# In short: as §1
# HSF1 = HSF1 (Homo sapiens, UniProt Q00613 1-529); conditions: protein: recombinant; tags: N-terminal GST; chain copies: 3; dsDNA, one strand shown
# In short: as §1
# SPIC = molecular target: T2, SPIC (Homo sapiens, UniProt Q8N5J4 1-248); conditions: protein: recombinant; tags: N-terminal GST; dsDNA, one strand shown
# T2 sequence: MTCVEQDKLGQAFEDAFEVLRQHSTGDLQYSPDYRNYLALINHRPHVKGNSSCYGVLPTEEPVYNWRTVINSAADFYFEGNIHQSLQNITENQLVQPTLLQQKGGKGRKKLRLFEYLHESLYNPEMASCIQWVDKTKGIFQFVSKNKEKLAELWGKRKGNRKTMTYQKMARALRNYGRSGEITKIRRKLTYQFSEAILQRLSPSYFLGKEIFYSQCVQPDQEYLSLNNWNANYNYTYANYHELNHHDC
# In short: as §1
# ELF4 = ELF4 (Homo sapiens, UniProt Q99607 1-663); conditions: protein: recombinant; tags: N-terminal GST; dsDNA, one strand shown
# In short: as §1
# ELK4 = molecular target: T3, ELK4 (Homo sapiens, UniProt P28324-2 1-405); conditions: protein: recombinant; tags: N-terminal GST; dsDNA, one strand shown
# T3 sequence: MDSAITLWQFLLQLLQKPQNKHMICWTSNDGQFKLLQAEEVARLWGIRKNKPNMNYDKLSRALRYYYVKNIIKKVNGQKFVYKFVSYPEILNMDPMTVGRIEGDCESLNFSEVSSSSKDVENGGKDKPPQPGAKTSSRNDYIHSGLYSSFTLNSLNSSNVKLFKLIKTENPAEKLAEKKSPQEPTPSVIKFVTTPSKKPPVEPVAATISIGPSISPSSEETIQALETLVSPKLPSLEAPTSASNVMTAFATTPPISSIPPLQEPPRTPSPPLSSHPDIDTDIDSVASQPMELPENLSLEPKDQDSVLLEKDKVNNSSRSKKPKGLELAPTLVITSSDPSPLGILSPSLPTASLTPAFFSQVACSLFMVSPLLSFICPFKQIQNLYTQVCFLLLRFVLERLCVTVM
# In short: as §1
# ETV2 = molecular target: T4, ETV2 (Homo sapiens, UniProt O00321 1-342); conditions: protein: recombinant; tags: N-terminal GST; dsDNA, one strand shown
# T4 sequence: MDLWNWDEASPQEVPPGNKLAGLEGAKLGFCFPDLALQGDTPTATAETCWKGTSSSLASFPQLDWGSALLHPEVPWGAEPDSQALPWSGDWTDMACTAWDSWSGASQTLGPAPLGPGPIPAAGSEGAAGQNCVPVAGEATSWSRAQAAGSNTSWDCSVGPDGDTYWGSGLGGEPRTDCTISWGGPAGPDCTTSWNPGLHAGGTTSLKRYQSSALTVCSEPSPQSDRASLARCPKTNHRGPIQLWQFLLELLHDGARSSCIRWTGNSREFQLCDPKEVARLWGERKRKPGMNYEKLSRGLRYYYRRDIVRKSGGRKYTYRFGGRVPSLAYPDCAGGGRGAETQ
# In short: as §1
# ELF3 = molecular target: T5, ELF3 (Homo sapiens, UniProt P78545 1-371); conditions: protein: recombinant; tags: N-terminal GST; dsDNA, one strand shown
# T5 sequence: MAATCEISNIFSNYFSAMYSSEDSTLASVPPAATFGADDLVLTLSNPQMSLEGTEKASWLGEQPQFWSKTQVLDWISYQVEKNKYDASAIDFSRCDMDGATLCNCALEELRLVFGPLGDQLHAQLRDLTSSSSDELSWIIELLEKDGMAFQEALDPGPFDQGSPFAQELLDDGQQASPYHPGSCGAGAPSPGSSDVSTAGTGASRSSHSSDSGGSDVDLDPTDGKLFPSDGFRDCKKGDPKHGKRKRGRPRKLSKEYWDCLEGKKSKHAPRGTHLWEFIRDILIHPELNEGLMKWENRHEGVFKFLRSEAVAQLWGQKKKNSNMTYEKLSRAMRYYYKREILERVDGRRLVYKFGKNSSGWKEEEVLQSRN
# In short: as §1
# CRX = CRX (Homo sapiens, UniProt O43186 1-299); conditions: protein: recombinant; tags: N-terminal GST; dsDNA, one strand shown
# In short: as §1
# ETV1 = ETV1 (Homo sapiens, UniProt P50549 1-477); conditions: protein: recombinant; tags: N-terminal GST; dsDNA, one strand shown
# In short: as §1
# ERF = molecular target: T6, ERF (Homo sapiens, UniProt P50548 1-548); conditions: protein: recombinant; tags: N-terminal GST; dsDNA, one strand shown
# T6 sequence: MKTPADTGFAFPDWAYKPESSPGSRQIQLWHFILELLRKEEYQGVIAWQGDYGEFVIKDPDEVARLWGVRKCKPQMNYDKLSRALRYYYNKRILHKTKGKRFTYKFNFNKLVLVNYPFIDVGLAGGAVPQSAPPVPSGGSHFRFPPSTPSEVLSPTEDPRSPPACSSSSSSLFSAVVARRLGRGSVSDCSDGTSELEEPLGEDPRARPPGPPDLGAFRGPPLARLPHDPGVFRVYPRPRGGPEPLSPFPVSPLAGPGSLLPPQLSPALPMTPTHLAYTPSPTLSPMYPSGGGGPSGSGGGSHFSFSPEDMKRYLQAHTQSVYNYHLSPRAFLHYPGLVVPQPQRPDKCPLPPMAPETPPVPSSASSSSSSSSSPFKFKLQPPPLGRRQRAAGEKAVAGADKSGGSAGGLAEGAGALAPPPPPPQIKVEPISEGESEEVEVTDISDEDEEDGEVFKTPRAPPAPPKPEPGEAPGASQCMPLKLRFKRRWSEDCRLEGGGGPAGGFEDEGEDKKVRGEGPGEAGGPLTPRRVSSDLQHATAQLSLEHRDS
# In short: as §1
# ETV3L = molecular target: T7, ETV3L (Homo sapiens, UniProt Q6ZN32 1-361); conditions: protein: recombinant; tags: N-terminal GST; dsDNA, one strand shown
# T7 sequence: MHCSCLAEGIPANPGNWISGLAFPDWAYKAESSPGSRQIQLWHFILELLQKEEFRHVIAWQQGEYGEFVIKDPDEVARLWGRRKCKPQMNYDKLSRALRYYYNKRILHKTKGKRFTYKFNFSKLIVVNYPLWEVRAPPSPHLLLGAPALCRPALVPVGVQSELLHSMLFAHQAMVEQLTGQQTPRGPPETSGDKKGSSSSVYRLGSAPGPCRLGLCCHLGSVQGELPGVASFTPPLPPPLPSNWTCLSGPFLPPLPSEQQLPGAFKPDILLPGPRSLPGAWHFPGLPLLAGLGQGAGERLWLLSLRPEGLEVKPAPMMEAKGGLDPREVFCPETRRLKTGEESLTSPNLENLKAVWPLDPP
# In short: as §1
# ETS2 = molecular target: T8, ETS2 (Homo sapiens, UniProt P15036 1-469); conditions: protein: recombinant; tags: N-terminal GST; dsDNA, one strand shown
# T8 sequence: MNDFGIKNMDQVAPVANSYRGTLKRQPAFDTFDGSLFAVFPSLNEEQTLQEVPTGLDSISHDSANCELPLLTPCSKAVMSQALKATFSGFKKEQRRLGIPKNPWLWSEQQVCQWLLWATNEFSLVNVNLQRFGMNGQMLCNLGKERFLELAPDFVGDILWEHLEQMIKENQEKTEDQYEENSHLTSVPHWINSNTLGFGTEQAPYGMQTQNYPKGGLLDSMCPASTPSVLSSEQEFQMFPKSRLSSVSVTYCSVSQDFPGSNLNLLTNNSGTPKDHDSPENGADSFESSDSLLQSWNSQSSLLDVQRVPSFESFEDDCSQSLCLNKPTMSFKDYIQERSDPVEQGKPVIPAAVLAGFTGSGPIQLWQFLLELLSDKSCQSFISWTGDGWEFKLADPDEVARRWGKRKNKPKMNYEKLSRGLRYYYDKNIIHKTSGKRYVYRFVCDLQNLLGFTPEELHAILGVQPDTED
# In short: as §1
# SPDEF = molecular target: T9, SPDEF (Homo sapiens, UniProt O95238 1-335); conditions: protein: recombinant; tags: N-terminal GST; dsDNA, one strand shown
# T9 sequence: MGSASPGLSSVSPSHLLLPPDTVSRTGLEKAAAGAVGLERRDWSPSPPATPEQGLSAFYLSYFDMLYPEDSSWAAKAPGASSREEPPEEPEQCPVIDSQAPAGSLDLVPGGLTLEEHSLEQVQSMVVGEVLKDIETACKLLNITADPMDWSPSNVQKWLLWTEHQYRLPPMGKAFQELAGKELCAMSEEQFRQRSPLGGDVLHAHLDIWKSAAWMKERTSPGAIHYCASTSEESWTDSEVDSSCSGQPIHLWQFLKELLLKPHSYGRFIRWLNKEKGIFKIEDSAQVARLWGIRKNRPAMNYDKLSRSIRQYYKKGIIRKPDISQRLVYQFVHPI
# In short: as §1
# ETV7 = molecular target: T10, ETV7 (Homo sapiens, UniProt Q9Y603 1-341); conditions: protein: recombinant; tags: N-terminal GST; dsDNA, one strand shown
# T10 sequence: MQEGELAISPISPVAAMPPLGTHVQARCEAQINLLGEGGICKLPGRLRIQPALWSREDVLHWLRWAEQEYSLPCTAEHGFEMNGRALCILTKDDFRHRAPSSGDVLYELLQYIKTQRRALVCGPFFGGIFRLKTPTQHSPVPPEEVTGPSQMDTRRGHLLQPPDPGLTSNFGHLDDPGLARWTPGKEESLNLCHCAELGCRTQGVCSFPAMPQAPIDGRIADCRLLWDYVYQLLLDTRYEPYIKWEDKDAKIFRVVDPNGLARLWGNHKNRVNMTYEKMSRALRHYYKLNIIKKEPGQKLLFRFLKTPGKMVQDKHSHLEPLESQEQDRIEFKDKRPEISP
# In short: as §1
# ELF5 = molecular target: T11, ELF5 (Homo sapiens, UniProt Q9UKW6-2 1-255); conditions: protein: recombinant; tags: N-terminal GST; dsDNA, one strand shown
# T11 sequence: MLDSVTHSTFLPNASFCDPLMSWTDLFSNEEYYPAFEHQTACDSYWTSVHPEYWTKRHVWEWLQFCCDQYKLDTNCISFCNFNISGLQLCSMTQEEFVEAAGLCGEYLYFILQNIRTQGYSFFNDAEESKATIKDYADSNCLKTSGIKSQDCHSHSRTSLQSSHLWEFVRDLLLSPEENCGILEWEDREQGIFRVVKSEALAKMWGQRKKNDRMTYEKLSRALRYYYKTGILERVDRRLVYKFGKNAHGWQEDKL
# In short: as §1
# ETV3 = molecular target: T12, ETV3 (Homo sapiens, UniProt P41162-2 1-143); conditions: protein: recombinant; tags: N-terminal GST; dsDNA, one strand shown
# T12 sequence: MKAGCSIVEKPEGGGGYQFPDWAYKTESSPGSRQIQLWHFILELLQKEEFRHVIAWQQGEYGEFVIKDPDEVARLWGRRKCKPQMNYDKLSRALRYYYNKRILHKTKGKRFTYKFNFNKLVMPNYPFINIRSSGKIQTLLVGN
# In short: as §1
# ETV6 = ETV6 (Homo sapiens, UniProt P41212 1-452); conditions: protein: recombinant; tags: N-terminal GST; dsDNA, one strand shown
# In short: as §1
# ETV6, sequence (P41212 whole entry): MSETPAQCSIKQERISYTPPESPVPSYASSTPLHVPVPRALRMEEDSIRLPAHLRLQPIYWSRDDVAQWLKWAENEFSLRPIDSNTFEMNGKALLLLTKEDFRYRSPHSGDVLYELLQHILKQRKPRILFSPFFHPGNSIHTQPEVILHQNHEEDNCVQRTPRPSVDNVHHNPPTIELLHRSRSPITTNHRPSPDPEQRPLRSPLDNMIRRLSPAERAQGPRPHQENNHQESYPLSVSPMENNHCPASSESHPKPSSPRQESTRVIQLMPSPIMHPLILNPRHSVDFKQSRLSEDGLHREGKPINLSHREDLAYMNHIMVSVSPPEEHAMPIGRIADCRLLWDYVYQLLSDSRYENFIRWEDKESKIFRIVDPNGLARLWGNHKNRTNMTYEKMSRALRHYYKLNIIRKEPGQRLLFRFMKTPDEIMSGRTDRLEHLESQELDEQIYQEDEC
# CRX, sequence (O43186 whole entry): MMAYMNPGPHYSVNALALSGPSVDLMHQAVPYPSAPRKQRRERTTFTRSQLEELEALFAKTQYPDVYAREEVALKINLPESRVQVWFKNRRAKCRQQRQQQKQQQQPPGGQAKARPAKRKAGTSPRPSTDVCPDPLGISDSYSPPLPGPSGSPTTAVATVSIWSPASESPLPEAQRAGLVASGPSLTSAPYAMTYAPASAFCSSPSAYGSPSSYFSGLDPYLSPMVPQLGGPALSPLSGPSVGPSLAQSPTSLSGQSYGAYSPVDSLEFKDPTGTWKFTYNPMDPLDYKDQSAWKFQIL
# ELF4, sequence (Q99607 whole entry): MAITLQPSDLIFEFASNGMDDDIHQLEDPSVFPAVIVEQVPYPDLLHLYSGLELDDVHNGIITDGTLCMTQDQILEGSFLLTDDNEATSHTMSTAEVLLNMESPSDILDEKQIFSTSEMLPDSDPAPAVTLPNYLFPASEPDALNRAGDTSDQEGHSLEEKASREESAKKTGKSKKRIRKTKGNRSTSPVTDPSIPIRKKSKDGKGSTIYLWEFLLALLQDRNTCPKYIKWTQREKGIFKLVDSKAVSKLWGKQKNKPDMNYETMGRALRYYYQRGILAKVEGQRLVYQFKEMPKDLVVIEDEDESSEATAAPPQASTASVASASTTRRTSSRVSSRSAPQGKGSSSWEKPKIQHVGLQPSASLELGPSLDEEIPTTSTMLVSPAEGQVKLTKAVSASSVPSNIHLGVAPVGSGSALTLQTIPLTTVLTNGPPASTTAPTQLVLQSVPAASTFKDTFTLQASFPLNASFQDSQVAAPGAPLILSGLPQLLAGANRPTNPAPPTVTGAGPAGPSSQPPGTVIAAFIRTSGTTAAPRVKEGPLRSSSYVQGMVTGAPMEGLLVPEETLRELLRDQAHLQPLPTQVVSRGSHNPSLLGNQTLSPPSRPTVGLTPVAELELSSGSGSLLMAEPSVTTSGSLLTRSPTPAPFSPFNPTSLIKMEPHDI
# ETV1, sequence (P50549 whole entry): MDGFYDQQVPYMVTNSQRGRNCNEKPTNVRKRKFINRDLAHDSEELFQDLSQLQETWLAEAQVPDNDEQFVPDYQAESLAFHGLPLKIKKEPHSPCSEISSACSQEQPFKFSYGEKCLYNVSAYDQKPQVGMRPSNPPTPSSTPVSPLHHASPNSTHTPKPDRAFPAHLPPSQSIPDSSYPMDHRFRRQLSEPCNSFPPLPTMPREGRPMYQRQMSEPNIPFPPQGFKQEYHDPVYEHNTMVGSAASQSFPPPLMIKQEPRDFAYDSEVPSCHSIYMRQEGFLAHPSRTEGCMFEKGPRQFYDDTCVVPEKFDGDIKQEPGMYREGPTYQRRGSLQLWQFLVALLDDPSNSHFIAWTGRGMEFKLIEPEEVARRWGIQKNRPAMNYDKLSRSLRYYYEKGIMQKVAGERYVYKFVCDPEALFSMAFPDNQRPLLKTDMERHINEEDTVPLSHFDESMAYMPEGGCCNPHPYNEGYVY
# HSF1, sequence (Q00613 whole entry): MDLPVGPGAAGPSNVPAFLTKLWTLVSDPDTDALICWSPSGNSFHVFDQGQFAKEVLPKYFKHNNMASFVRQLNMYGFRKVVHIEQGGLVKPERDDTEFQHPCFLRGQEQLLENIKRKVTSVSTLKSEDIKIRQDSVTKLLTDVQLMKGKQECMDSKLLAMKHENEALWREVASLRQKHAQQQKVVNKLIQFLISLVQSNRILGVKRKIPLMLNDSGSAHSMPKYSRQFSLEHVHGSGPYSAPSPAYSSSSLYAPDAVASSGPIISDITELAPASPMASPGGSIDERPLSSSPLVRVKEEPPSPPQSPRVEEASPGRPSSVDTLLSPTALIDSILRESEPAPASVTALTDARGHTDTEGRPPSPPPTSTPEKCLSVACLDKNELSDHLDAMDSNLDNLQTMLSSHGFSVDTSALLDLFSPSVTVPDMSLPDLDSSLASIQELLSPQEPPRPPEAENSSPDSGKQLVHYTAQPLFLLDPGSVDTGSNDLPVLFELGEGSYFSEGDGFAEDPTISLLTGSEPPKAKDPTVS
# ETV5, sequence (P41161 whole entry): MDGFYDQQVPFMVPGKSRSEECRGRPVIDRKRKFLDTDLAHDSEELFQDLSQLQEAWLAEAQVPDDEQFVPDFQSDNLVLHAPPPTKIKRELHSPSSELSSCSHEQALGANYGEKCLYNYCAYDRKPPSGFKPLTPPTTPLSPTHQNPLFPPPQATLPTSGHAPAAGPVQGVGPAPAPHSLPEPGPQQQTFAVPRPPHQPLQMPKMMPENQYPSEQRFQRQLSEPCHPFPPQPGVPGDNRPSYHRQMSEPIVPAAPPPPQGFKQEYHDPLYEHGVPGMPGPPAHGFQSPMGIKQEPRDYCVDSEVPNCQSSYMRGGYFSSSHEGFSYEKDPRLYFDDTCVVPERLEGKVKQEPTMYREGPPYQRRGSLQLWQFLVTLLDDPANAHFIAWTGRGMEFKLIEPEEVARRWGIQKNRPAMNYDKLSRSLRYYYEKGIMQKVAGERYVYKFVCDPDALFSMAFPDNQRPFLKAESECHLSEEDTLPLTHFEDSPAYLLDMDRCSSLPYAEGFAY
sequence,measurement,setting,value
AAGTTA,binding signal,FEV,"1.15 fold enrichment (6-mer frequency, TF over GST control)"
same,binding signal,ETV5,"1.26 fold enrichment (6-mer frequency, TF over GST control)"
same,binding signal,HSF1,"1.09 fold enrichment (6-mer frequency, TF over GST control)"
same,binding signal,SPIC,"1.27 fold enrichment (6-mer frequency, TF over GST control)"
same,binding signal,ELF4,"1.28 fold enrichment (6-mer frequency, TF over GST control)"
same,binding signal,ELK4,"1.19 fold enrichment (6-mer frequency, TF over GST control)"
same,binding signal,ETV2,"1.27 fold enrichment (6-mer frequency, TF over GST control)"
same,binding signal,ELF3,"1.15 fold enrichment (6-mer frequency, TF over GST control)"
same,binding signal,CRX,"1.26 fold enrichment (6-mer frequency, TF over GST control)"
same,binding signal,ETV1,"1.23 fold enrichment (6-mer frequency, TF over GST control)"
same,binding signal,ERF,"1.24 fold enrichment (6-mer frequency, TF over GST control)"
same,binding signal,ETV3L,"1.18 fold enrichment (6-mer frequency, TF over GST control)"
same,binding signal,ETS2,"1.24 fold enrichment (6-mer frequency, TF over GST control)"
same,binding signal,SPDEF,"1.08 fold enrichment (6-mer frequency, TF over GST control)"
same,binding signal,ETV7,"1.21 fold enrichment (6-mer frequency, TF over GST control)"
same,binding signal,ELF5,"1.21 fold enrichment (6-mer frequency, TF over GST control)"
same,binding signal,ETV3,"1.19 fold enrichment (6-mer frequency, TF over GST control)"
same,binding signal,ETV6,"1.3 fold enrichment (6-mer frequency, TF over GST control)"
